Compounds with a hit are over-represented: about 28% of the library has one in this group of screens.
Plk1 PBD FP = blocks phosphopeptide binding to human Plk1 polo box domain; P53350; hit rate 0.13% among 97,000; inhibition, %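 (tested at about 20 µM)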; AID 693; Plk1 PBD phosphopeptide binding, fluorescence polarization; in the data active = inhibition above about 34%, passing the limit was not always enough
PLK1 inh = blocks human PLK1 kinase activity | hit rate 0.53% among 97,000 | recombinant PLK1 kinase, TR-FRET peptide phosphorylation | P53350 | AID 619 | inhibition, % at 10 µM;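 active = inhibition of 50% or more in the single-concentration screen; inactive = inhibition below 50%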
CYP2C9 inh = human CYP2C9 inhibition. P11712. AID 777. CYP2C9 Supersomes, luciferin-H conversion, luminescence. hit rate 20% among 96,000. inhibition, % at 5 µM;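 active = blocking of liver enzyme CYP2C9 beyond about 50% at 5 µM, limit read from the data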
Target sequence (P11712 whole entry, looked up): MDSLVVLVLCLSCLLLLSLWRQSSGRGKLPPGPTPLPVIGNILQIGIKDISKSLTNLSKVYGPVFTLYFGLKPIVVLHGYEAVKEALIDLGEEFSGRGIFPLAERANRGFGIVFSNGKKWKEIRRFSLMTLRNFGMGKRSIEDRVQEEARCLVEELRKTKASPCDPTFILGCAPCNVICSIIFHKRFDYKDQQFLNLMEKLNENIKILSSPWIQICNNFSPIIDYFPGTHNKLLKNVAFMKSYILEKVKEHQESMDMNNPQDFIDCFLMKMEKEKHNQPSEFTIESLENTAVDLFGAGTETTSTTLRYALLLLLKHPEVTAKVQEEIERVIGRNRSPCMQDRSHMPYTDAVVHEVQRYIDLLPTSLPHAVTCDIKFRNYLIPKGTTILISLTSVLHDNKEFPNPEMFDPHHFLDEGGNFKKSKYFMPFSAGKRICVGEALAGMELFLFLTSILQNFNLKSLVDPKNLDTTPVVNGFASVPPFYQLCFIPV
CYP2C19 inhib = inhibitors of human CYP2C19; hit rate 21% among 96,000; inhibition, % at 5 µM; CYP2C19 Supersomes, luciferin-H EGE luminescence, 30 min;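 active = CYP2C19 inhibition above a set limit at 5 µM in the primary screen, cut at about 50% in these data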
CYP2C9 act = activators of human CYP2C9; P11712; recombinant CYP2C9, luciferin-H conversion, luminescence; stronger effect = higher value; factor 1 = untreated enzyme, 0 = blocked; activation factor at 5 µM; hit rate 1.4% among 96,000; AID 1024;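 active = activation factor of 2 or more for CYP2C9 at a 5 µM dose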
CYP2C19 act = increases human CYP2C19 enzyme activity; activation factor at 5 µM; P33261; 96,000 tested, under 10 active; AID 1025; recombinant CYP2C19, luciferin-H EGE luminescence; stronger effect = higher value; 0 = fully inhibited enzyme, 1 = untreated enzyme;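 active = activation factor of at least 2 at 5 µM in the primary screen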
Numbers stand for hits; i = inactive; nt = no result given.

SMILES	Plk1 PBD FP	PLK1 inh	CYP2C9 inh	CYP2C19 inhib	CYP2C9 act	CYP2C19 act
COc1cc2[nH]cc(C(=O)NCCc3ccccc3)c(=O)c2cc1OC	i	i	nt	nt	nt	nt
c1ccc(CSc2nnnn2-c2ccccc2)cc1	i	i	i	71	i	i
O=C(NNc1cccc(Cl)n1)Nc1cccc(Cl)c1	i	i	i	71.6	i	i
O=C(COC(=O)c1n[nH]c2ccccc12)NC(=O)NC1CCCC1	i	i	i	i	i	i
COCCOC(=O)c1[nH]c2c(c1C)C(=O)CC(c1ccc(N(C)C)cc1)C2 (stereo not given)	i	i	93	88	i	i
CNC(=O)/C(=N\O)c1ccccc1	nt	nt	i	i	i	i
Cc1[nH]nc2c1C(CCc1ccccc1)C(C#N)=C(N)O2 (stereo not given)	nt	nt	i	74	i	i
O=S(=O)(/C=C/c1ccccc1)c1ccccc1	i	i	i	90.8	4.1	i
Cc1cc(/C=C(\C#N)C(=O)NCc2ccco2)c(C)[nH]1	i	i	nt	nt	nt	nt
Cc1[nH]n(-c2ccccc2)c(=O)c1S(=O)(=O)c1ccccc1	i	i	i	88	i	i
CC(C)Nc1nc(Cl)nc(NNC(=O)C(C)Oc2ccccc2)n1 (stereo not given)	i	i	i	i	i	i
COC(=O)c1cccc(NC(=O)c2nn(C)c(=O)c3ccccc23)c1	nt	nt	54.6	i	i	i
O=C(NC1CC1)c1ccc(S(=O)(=O)NC2CCCCCC2)cc1	i	i	i	54	i	i
COc1ccc(C(C(=O)NC2CCCCC2)N(C(=O)c2sc(C)nc2C)c2ccc(C(C)=O)cc2)cc1 (stereo not given)	i	i	i	i	i	i
CCOC(=O)C1(C)/C(=N/Nc2ccccc2Cl)C(=O)C(=O)N1c1ccccc1 (stereo not given)	i	i	i	i	i	i
O=C(C1CCCN1S(=O)(=O)c1cccc2cccnc12)N1CCN(c2ccccc2)CC1 (stereo not given)	i	i	61	i	i	i
COCCOC(=O)c1[nH]c2c(c1C)C(=O)C(C(=O)OC)C(C)C2 (stereo not given)	i	i	i	i	i	i
CCOc1ccc(CCNC(=O)c2cc3sccc3n2C)cc1OCC	nt	nt	66.7	93.7	i	i
CCOC(=O)C1=C(C)C(c2ccccc2O)NC(=O)N1 (stereo not given)	i	i	i	i	i	i
CCOc1ccc(C2Sc3ccccc3NC3=C2C(=O)OC3)cc1 (stereo not given)	i	i	56	68	i	i
O=c1cc(-c2c(F)c(F)c(F)c(F)c2F)oc2c(F)c(F)c(F)c(F)c12	nt	nt	i	i	i	i
CCCSc1nc(C)nc2c1c(=O)n(C)c(=O)n2C	i	i	i	i	i	i
CCOC(=O)N1CCN(C(=O)c2csc3c2CCCCC3)CC1	i	i	76	55	i	i
COc1cccc(-n2c(Cc3cc(=O)[nH]c(=O)[nH]3)nnc2SC(C)C)c1	i	62	i	i	i	i
Cc1cccc(N(CC(=O)NC2CCCCC2)C(=O)CCC(=O)Nc2ccccn2)c1	nt	nt	i	i	i	i
SMILES	Plk1 PBD FP	PLK1 inh	CYP2C9 inh	CYP2C19 inhib	CYP2C9 act	CYP2C19 act
CC(C)(C)c1ccccc1NC(=O)c1ccco1	i	i	i	53	i	i
COc1cc(NC(C)C(=O)N2CC(C)OC(C)C2)cc(OC)c1 (stereo not given)	i	i	i	i	i	i
O=C(c1ccccc1)N1CCCC(c2nc3c(nnn3Cc3ccccc3)c(=O)[nH]2)C1 (stereo not given)	i	i	78.0	i	i	i
CC(NC(=O)c1nn(C)c(=O)c2ccccc12)c1ccc(F)cc1 (stereo not given)	i	i	64	i	i	i
O=c1oc(-c2ccccc2Cl)nc2ccsc12	i	i	i	77	i	i
COc1ccc(OCc2nc(N)nc(Nc3ccccc3)n2)cc1	i	i	70	68	i	i
Cc1cccc(C)c1-n1nnnc1S(=O)(=O)Cc1ccccc1Cl	i	i	83	i	i	i
CCCCN(C)CCNC(=O)Cn1c(=O)sc2ccccc21	i	i	i	i	i	i
Cc1ccc(S(=O)(=O)C/N=C(/NC(=S)N(c2ccccc2)c2ccccc2)c2ccccc2)cc1	i	i	69	i	i	i
Oc1ccccc1C1=Nc2ncnn2C(c2ccc(F)cc2)C1 (stereo not given)	nt	nt	i	57	i	i
CCOc1ccc(C2N(c3ccc(OC)cc3)C(=O)C3CCCN32)cc1OC (stereo not given)	i	i	i	i	i	i
COc1ccc(CNC(=O)C2CSC(=O)C2)cc1 (stereo not given)	i	i	i	i	i	i
CCC(C)NC(=O)/C(=C/c1ccco1)c1ccccc1 (stereo not given)	i	i	i	i	i	i
Cc1cc(Oc2ccc(C#N)cc2)nc(NCc2ccccc2)n1	i	i	i	i	i	i
O=C(CCc1nc2ccccc2[nH]c1=O)OCC(=O)c1cccc2ccccc12	i	i	i	i	i	i
Cc1csc(=N)n1-c1ccc(Cl)cc1	i	i	i	i	i	i
Cc1ccccc1NC(=O)c1cc(S(=O)(=O)N2CCCCC2)cs1	i	i	51.1	i	i	i
CCOC(=O)C1CN(S(=O)(=O)c2ccc(C)cc2)C1	i	i	i	i	i	i
CCCCn1nc2cc(C(=O)NCc3ccc4c(c3)OCO4)ccc2c1OCC	i	i	66	59	i	i
O=C(Cn1nnc2ccccc21)NCc1ccccc1	i	i	i	i	i	i
CCCNC(=O)c1cccc(COCC(F)(F)C(F)F)c1	i	i	i	i	i	i
CCS(=O)(=O)NC(C)C(c1cccs1)N1CCN(c2ccc(F)cc2)CC1 (stereo not given)	i	i	i	i	i	i
Clc1ccc(/C=N/Nc2nnc(-c3ncc[nH]3)c3ccccc23)cc1	i	i	i	i	i	i
Cc1ncc(N=Nc2ccccc2)c(-c2ccccc2)n1	i	i	i	i	i	i
CN1CCN(c2ccc([N+](=O)[O-])cc2/C=N/NC(=O)c2ccc(F)cc2)CC1	i	i	58	64	i	i
SMILES	Plk1 PBD FP	PLK1 inh	CYP2C9 inh	CYP2C19 inhib	CYP2C9 act	CYP2C19 act
COc1ccc(NC(=S)NC(NC(=O)c2cccc(C)c2)C(Cl)(Cl)Cl)c([N+](=O)[O-])c1 (stereo not given)	i	i	nt	nt	nt	nt
CCCCCSc1nc(N2CCOCC2)c2c(c1C#N)CC(C)(C)OC2	i	i	83	i	i	i
CCOc1ccccc1C(=O)Nn1c(C2CCC2)nc2ccccc2c1=O	i	i	i	i	i	i
CN(C)S(=O)(=O)c1ccc(S(=O)(=O)N(CC(=O)Nc2ccccc2)CC2CCCO2)cc1 (stereo not given)	i	i	90.2	i	i	i
CCOC(=O)CNC(=O)CNC(=O)Cn1ccc2ccccc2c1=O	i	i	i	i	i	i
COc1cc(NS(=O)(=O)c2ccc(NC(C)=O)cc2)ncn1	i	i	i	i	i	i

Compound activity as filed in PubChem BioAssay.
